From PubChem
Compounds with a hit are over-represented: about 6% of the library has one in this group of screens.
D1 ag: agonists of human D1 dopamine receptor; HEK293 T-REx D1 cells, calcium flux, agonist mode; activation, % at 2 µM; 360,000 tested, 1% active; in the data active means activation above about 30%; further: 0% is about no effect
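Inducible HEK293 T-REx D1 cells, force-coupled to calcium signalling, were plated at 4000 cells/well with tetracycline and held overnight at 30 C. After no-wash calcium dye loading, compound-evoked calcium rise over 180 s flagged agonists.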
D3 antag: antagonists of human D3 dopamine receptor | P35462 | D3R cells, DiscoveRx beta-arrestin luminescence, antagonist mode; stronger effect = lower value | max response, negative = inhibition, % | 360,000 tested, 2.5% active; in the data active means max response below about -50%; inconclusive means no clear call, values can overlap the other calls; further: on the % scale 0 is the no-effect control and ±100 the full control effect
Target sequence (P35462 whole entry, looked up): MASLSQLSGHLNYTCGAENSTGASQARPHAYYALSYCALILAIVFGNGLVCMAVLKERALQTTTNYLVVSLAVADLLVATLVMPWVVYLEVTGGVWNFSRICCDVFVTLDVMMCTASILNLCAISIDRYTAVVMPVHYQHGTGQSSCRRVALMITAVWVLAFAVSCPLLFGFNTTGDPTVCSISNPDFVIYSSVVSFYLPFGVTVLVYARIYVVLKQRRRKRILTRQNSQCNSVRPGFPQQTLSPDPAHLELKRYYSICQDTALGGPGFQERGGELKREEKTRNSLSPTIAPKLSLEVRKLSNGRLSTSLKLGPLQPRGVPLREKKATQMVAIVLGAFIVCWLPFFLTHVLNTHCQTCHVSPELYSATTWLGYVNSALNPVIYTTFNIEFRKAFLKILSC
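Cells plated overnight at 1500 cells/well, then exposed to library compounds with dopamine controls for 90 minutes at 37 degrees C. DiscoveRx reagent added for 30–60 minutes at room temperature; luminescence read, quantitative HTS format.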
D1 antagonist: blocks dopamine activation of the human D1 receptor | HEK293 TREx D1 cells, calcium flux, dopamine EC80; stronger effect = lower value | P21728 | 360,000 tested, 3.2% active | AID 504652 | activity change, negative = inhibition, % at 10 µM; in the data active means activity change below about -30%; further: on the % scale 0 is the no-effect control and ±100 the full control effect
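Calcium flux readout: force-coupled, inducible Hek293 Trex D1 line, cells induced overnight at 30 C with tetracycline, dye-loaded 30–90 min at RT. Antagonism scored against EC80 dopamine challenge given 180 s after compound.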
D1 potentiator: enhances dopamine response at the human D1 receptor; P21728; HEK293 TREx D1 cells, calcium flux, dopamine EC20 potentiation; potentiation, % at 10 µM; 360,000 tested, 0.036% active; in the data active means potentiation above about 30%; further: 0% is about no effect
DRD3 agonist: activates the human D3 dopamine receptor | P35462 | D3R DiscoveRx beta-arrestin cells, luminescence, 90 min | max activation, % | 410,000 tested, 0.58% active; in the data active means max activation above about 30%; further: 0% is about no effect
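Agonist-mode cell screen: cells plated at 1500/well and incubated overnight at 37 °C, then exposed to library compounds for 90 min at 37 °C. Detection reagent was added for 30–60 min at room temperature, and luminescence was read.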
BCR signal inh: chronic active BCR signaling inhibition. ABC-DLBCL IkBa-CBG/CBR reporter, luminescence ratio, 4 h. Potency, µM (series often up to 46.1 µM), inactives show at the highest dose activity change, negative = inhibition, usual class: inhibitors. 340,000 tested, 0.05% active; active means well fitted inhibition curve with a large enough effect in the signal ratio, with a control signal flat, not every such curve was filed as active; inconclusive means small, poorly fitted or top-dose-only effect, or effect the other way, or a change in a side signal; the % refers to the signal ratio;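 further: potency means the concentration at half of the fitted maximal effect; plate controls were basal doxycycline-induced cells for no effect and cells given 10 µM MG132 for full effect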
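TMD8 human ABC-DLBCL cells with doxycycline-inducible IκBα–green luciferase fusion and unfused red luciferase, in 0.5% FBS medium; compounds up to 46 uM, 4 h at 37C. Green/red luminescence ratio, filter-overlap corrected, fitted to concentration-response curves.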
Active calls of the source: *; ? = inconclusive; . = not tested or not shown.

SMILES | D1 ag | D3 antag | D1 antagonist | D1 potentiator | DRD3 agonist | BCR signal inh
CCN1CCN(C(=O)NC2CC(=O)N(c3ccc(OC)cc3)C2)CC1 (configuration not stated) | 6 | 7 | -4 | 14 | 5 | -2%
Cc1cccc(N(CC(=O)Nc2ccc(Br)cc2)S(C)(=O)=O)c1C | 8 | . | -8 | -1 | 10 | 12%
CC(C)Cc1cc(CN2CCCC(CO)(Cc3cccc(Cl)c3)C2)[nH]n1 (configuration not stated) | 22 | -67* | -1 | -4 | -20 | -15%
CC(C)(C)C(=O)Nc1ccc(Sc2ccc([N+](=O)[O-])cc2)cc1 | 7 | 5 | -34* | -10 | -10 | 6%
COc1ccccc1CCN1CCCC(CN(C)C(=O)CCC(=O)N(C)C)C1 (configuration not stated) | 2 | 8 | 14 | -4 | -2 | -2%
Cc1nc(-c2ccccc2)sc1CCNC(=O)C(=O)Nc1ccc2c(c1)OCCO2 | 7 | . | -45* | 0 | 7 | .
CC(=O)Nc1cncc(-c2ccccc2N(C)C)n1 | . | 11 | . | . | -1 | .
O=C(Nc1ccccc1)Nc1ccc(Br)c(Cl)c1 | 26 | 2 | -31* | -8 | 3 | ?
CC(C)(C)NC(=O)C1(C)CCC(=O)N1CC(F)(F)F (configuration not stated) | . | 0 | . | . | -6 | .
COc1ccc(CCC(C)NCC2CCCCC2)cc1 (configuration not stated) | 6 | -70* | 0 | -1 | -11 | ?
COc1ccc([C@H]2C[C@H](O)[C@@H](n3cc(-c4ccc(F)cc4)nn3)CN2CC2CCCCC2)cc1 | . | 3 | . | . | 4 | .
C#C[C@]1(OC(C)=O)CC[C@H]2[C@@H]3CCC4=C/C(=N/O)CC[C@@H]4[C@H]3CC[C@@]21CC | . | . | . | . | 37* | .
Cc1ccccc1-c1cnc(C(O)c2ccc(Cl)cc2)[nH]1 (configuration not stated) | . | -8 | . | . | -10 | .
O=C(Nc1cccc2cccnc12)OC(Cl)(Cl)Cl | 1 | . | -10 | 1 | . | .
CCC(=O)Nc1sc2c(c1C(=O)Nc1ccc(Br)cc1)CCCCC2 | 4 | . | -31* | -3 | 3 | .
CC(=O)OCC(=O)[C@@]12N=C(C)O[C@@H]1C[C@H]1[C@@H]3CCC4=CC(=O)C=C[C@]4(C)[C@H]3[C@@H](O)C[C@@]12C | . | . | . | . | -2 | .
CC1(C)CCC(C)(C)c2cc([S+](=O)([O-])N3CCN([S+](=O)([O-])c4c(F)cccc4F)CC3)ccc21 | -1 | . | -5 | 3 | . | .
COCC(=O)Nc1cc(Cl)ccc1C | 0 | 9 | -7 | 4 | -2 | -5%
COc1cc(OC)cc(-c2nnc(SCc3c(F)cccc3Cl)o2)c1 | 12 | 25 | -33* | -10 | 21 | -3%
COCCNC(=O)C1(C)CCCN(Cc2cc(-c3ccccc3)n(C)n2)C1 (configuration not stated) | . | ? | . | . | 1 | .
CCOc1cc(C(=O)N/N=C/c2ccoc2)cc(OCC)c1OCC | 2 | -70* | 4 | -11 | -16 | ?
Cc1ccc(CN2COc3ccc4c(C)cc(=O)oc4c3C2)cc1 | 1 | . | -10 | -1 | -19 | .
COc1cc(NC(=O)c2cc3cccc(OC)c3o2)cc(C(=O)Nc2cccc(C(F)(F)F)c2)c1 | 6 | 133 | -11 | -4 | 46* | ?
CC1CCN(CCCOc2ccc(Cl)cc2Br)CC1 | 14 | -89* | -12 | -10 | -23 | 3%
O=C(CCc1nc2cccnc2n1Cc1cccs1)Nc1cccc(C(F)(F)F)c1 | 2 | . | 7 | 1 | -3 | .
SMILES | D1 ag | D3 antag | D1 antagonist | D1 potentiator | DRD3 agonist | BCR signal inh
COc1ccccc1CNc1ncnc2sccc12 | 31* | 6 | -31* | -8 | 18 | ?
Cc1cccc(C)c1-n1nnnc1C(c1ccnc2ccccc12)N1CCN(CCN(C)C)CC1 (configuration not stated) | . | -9 | . | . | 3 | .
OC(COC(c1ccc(F)cc1)c1ccc(F)cc1)CN1CCc2ccccc2C1 (configuration not stated) | 5 | -18 | 3 | -7 | -6 | -1%
CC(=O)c1cccc(NC(=O)c2sc(-n3nc(C)c(CCC(C)C)c3C)nc2C)c1 | -2 | . | -3 | 1 | 10 | .
c1ccc(Cn2ccnc2SCc2nnc(-c3ccccc3)o2)cc1 | 3 | 16 | -1 | -7 | 32* | .
CCCc1cc(=O)n2[nH]c(NCc3cccs3)nc2n1 | 6 | 12 | -37* | 2 | -3 | ?
CCCc1ccc(S(=O)(=O)NCCc2ccncc2)cc1 | 8 | 4 | -25 | -7 | 0 | ?
CC1CCN(CCc2nc3cc(NC(=O)Nc4ccccc4)ccc3n2C)CC1 | 4 | -60* | 7 | -3 | -5 | -10%
O=C(NCC(c1ccc2c(c1)OCO2)N1CCN(c2ccccc2)CC1)C(=O)Nc1ccccc1 (configuration not stated) | 2 | . | -2 | 0 | 7 | .
Cc1ccc(-c2nc3cccnc3o2)cc1NC(=O)COc1ccc(Cl)cc1C | 7 | 12 | -7 | -3 | 0 | -1%
O=C(NCCc1ccccc1)c1nccc2ccccc12 | -1 | 11 | 0 | 8 | -5 | ?
Cc1ccccc1S(=O)(=O)NC(=O)C1(C)CCN1C(=O)c1ccccc1CCc1ccccc1 (configuration not stated) | . | 13 | . | . | 0 | .
COc1ccc(NC(=O)CSC2=NCCN2)cc1 | 2 | -17 | -30* | -6 | -3 | 2%
N#Cc1nc(-c2ccc(OCc3ccccc3)cc2)oc1N1CCC(C(N)=O)CC1 | 14 | 30 | -36* | -6 | -1 | 1%
Clc1cccc(CN2CCc3c([nH]c4ccccc34)C2)c1 | 3 | -59* | 3 | -7 | -21 | ?
COc1ccc(C(=O)COC(=O)CN2C(=O)C3C4CCC(C4)C3C2=O)cc1 (configuration not stated) | 5 | 8 | -19 | . | 26 | 0%
Cc1ccc(CC2CC(=O)N(CCc3ccc4c(c3)OCO4)C2=O)cc1 (configuration not stated) | 1 | 19 | -31* | -2 | 5 | -2%
CC1(C(=O)O)CCCN1C(=O)c1cccc(F)c1 (configuration not stated) | . | 20 | . | . | 3 | .
N=C1c2ccccc2CN1c1ccc(N2CCOCC2)c(S(=O)(=O)Nc2ccc(Cl)cc2)c1 | 83* | . | -7 | -3 | . | ?
